Bioassay records (PubChem BioAssay)
Compounds with a hit are over-represented: about 3.5% of the library has one in this group of screens.
BoNT-F LC inh: BoNT F light chain protease inhibition | Multiplex microsphere protease cleavage assay, flow cytometry | AID 588497 | 0.22% of 360,000 active | inhibition, % at 10 µM; in the data active = inhibition above about 35%, passing the limit was not always enough; inconclusive = no clear call, values can overlap the other calls
Bead autofluor: compound fluorescence in toxin protease inhibitor counterscreen | compound autofluorescence counterscreen, microsphere flow cytometry; active compounds read high | fluorescence intensity (test concentration not listed) | 3.1% of 360,000 active | AID 624483; in the data active = fluorescence intensity above about 16000; inconclusive = no clear call, values can overlap the other calls
Anthrax LF prot: blocks Bacillus anthracis lethal factor protease. P15917. multiplex microsphere protease cleavage assay, LF. inhibition, % at 10 µM. 0.12% of 360,000 active
BH1578 lux ind: quorum light induction in luxS cqsA deficient V. cholerae | activation, % at 18.7 µM | 0.16% of 350,000 active | AID 588436 | V. cholerae BH1578 lux reporter, luminescence, 6 h; in the data active = activation mostly above about 9.7%, no sharp cut-off; inconclusive = no clear call, values can overlap the other calls; inactive = mostly below about 3.7%
BoNT-A LC inh2: inhibitors of Botulinum neurotoxin A light chain protease. inhibition, % at 10 µM. multiplex microsphere protease substrate cleavage, flow cytometry. 0.17% of 360,000 active
A number is an active result; i = inactive; ? = inconclusive; nt = no result given. Cut-off read from the data, not from the text of the source, unless noted: active = inhibition above about 30%; inconclusive = no clear call, values can overlap the other calls; inactive = below that.

SMILES | BoNT-F LC inh | Bead autofluor | Anthrax LF prot | BH1578 lux ind | BoNT-A LC inh2
N#CCSc1nc2ccc(N3CCCCC3)cc2c(=O)n1Cc1ccccc1 | i | 29809 | i | i | i
Cn1nnnc1SCC(=O)c1ccc2c(c1)OCCO2 | i | i | i | i | i
CC(NC(=O)COC(=O)c1ccc[nH]c1=O)c1ccccc1 (stereo not drawn) | i | i | i | i | i
O=C(CNCc1ccco1)Nc1ccc(Oc2ccccc2)cc1 | i | i | i | i | i
CCCCn1c(O)c(C(CC)=Nc2ccc3c(c2)CCC3)c(=O)[nH]c1=O | i | 16607 | i | i | i
CCc1cccc(CC)c1-n1c(SCC(=O)N2CCc3ccccc3C2)nnc1-c1cccnc1 | i | 36354 | i | i | i
CC(=O)Nc1ccc(Oc2cnc3ccccc3n2)cc1 | i | 24151 | i | i | i
CSc1nnc(NC(=O)c2ccc(S(=O)(=O)N3CCOCC3)cc2)s1 | i | i | i | i | i
Cc1ccc(-n2c(N)c(C(=O)N3CCN(C)CC3)sc2=S)cc1 | i | 21266 | i | i | i
COc1cc(/C=C2/SC(=S)N(CC(=O)Nc3nc4ccccc4s3)C2=O)cc(OC)c1OC | i | i | 42.2 | i | 40.1
COC(=O)c1ccsc1NC(=O)CN1CCN(Cc2ccc3c(c2)OCO3)CC1 | i | 21667 | i | i | i
Cc1cccc(N(Cc2ccccc2)C(=O)c2cc(S(=O)(=O)N3CCOCC3)ccc2Cl)c1 | i | ? | i | i | i
O=C(Nc1ccc(S(=O)(=O)N2CCCC2)cc1)c1cnccn1 | i | i | i | i | i
O=[N+]([O-])c1cccc(C(=Nc2cccc(Cl)c2)NO)c1 | i | i | i | i | i
CC(=O)c1c(C)cc(C)c(CSc2nnc(-c3ccco3)o2)c1C | i | 19958 | i | i | i
CCC(=O)/C=C1/Sc2ccc(OC)cc2N1CCO | i | i | i | i | i
CCCCNC(=O)c1c(C)cc(=O)oc1C | i | 22316 | i | i | i
COc1ccc(NC(=O)Nc2nc(C)cc(C)n2)c(OC)c1 | i | i | i | i | i
CC1(C(=O)NNC(=O)c2cccc([N+](=O)[O-])c2)CC1(Br)Br (stereo not drawn) | i | i | i | i | i
COc1ccc(C)cc1NC(=O)COCC(=O)O | i | 20410 | i | i | i
COc1ccc(NC(=O)CSc2nnc(Cc3cccs3)n2-c2ccc(C)cc2)cc1 | i | 23035 | i | i | ?
Cc1cc(C)cc(NC(=O)NC(C)C2CCCO2)c1 (stereo not drawn) | i | i | i | i | i
COc1cccc(-c2cc(C(F)(F)F)nc(-n3cc(C)cn3)n2)c1 | i | i | i | i | i
O=[N+]([O-])c1cccc(C2(O)COc3ccccc3O2)c1 (stereo not drawn) | i | i | i | i | i
Cc1ccc(N2CC(C(=O)NCCN3CCOCC3)CC2=O)cc1C (stereo not drawn) | i | i | i | i | i
SMILES | BoNT-F LC inh | Bead autofluor | Anthrax LF prot | BH1578 lux ind | BoNT-A LC inh2
COc1ccc(OC)c2[nH]c(=O)c(CCNC(=O)Cc3cccs3)cc12 | i | i | i | i | i
CCc1nc(SCc2cc(=O)[nH]c3ccccc23)c2c(C)c(C)sc2n1 | i | i | i | i | i
O=C(NCc1ccco1)c1noc2c1CCCCC2 | i | 16534 | i | i | i
COc1ccc(N2C(=O)CC(=O)NC2=O)cc1 | i | i | i | i | i
COC(=O)C(O)(CC(=O)Nc1ccc(OC)cc1)C(F)(F)F (stereo not drawn) | i | i | i | i | i
COCCn1cnc2c1c(=O)n(CC(=O)NC(=O)NC(C)(C)C)c(=O)n2Cc1ccccc1 | i | i | i | i | i
CCOc1ccccc1-n1c(N)c(C(N)=O)sc1=S | i | 16402 | i | i | i
O=C(O)CCn1nnc(-c2cccs2)n1 | nt | nt | nt | i | nt
CC(C)c1cccc(C(C)C)c1NC(=O)c1ccc(-c2cc(Cl)ccc2Cl)o1 | i | i | i | i | i
CN(C)/C=C/C(=O)c1ccc2noc(-c3cccc(F)c3)c2c1 | i | i | i | i | i
CC(C)(C)NC(=O)CSc1nc(-c2ccccc2)c(-c2ccccc2)[nH]1 | i | 23364 | i | i | i
CCn1c(NCc2ccccn2)nc2c1c(=O)n(C)c(=O)n2C | i | 16824 | i | i | i
CCCCCCCCCCS(=O)(=O)N/N=C/c1ccc([N+](=O)[O-])cc1 | i | 21737 | i | i | ?
COc1ccc(C2C3=C(CCCC3=O)Nc3c(-c4ccccc4)c(C)nn32)cc1 (stereo not drawn) | i | 22999 | i | i | i
CCCCOC(=O)n1c(SCC(=O)N(C)C)nc2ccccc21 | i | 20862 | i | i | i
Cc1ccc(S(=O)(=O)C(CCC(=O)c2ccc(Cl)cc2)C(N)=O)cc1 (stereo not drawn) | i | 21117 | i | i | i
c1ccc2c(c1)nnn2-c1ncnc2sc3c(c12)CCCC3 | i | 23314 | i | i | i
COc1ccc(-c2nnn(CC(=O)N3CCOCC3)n2)cc1 | i | i | i | i | i
CN1C=CC=C/C1=C1\SC(=S)N(c2ccccc2)C1=O | i | i | i | i | i
O=C(Nc1ccnc(-c2cccnc2)n1)c1cccc(Cl)c1Cl | i | 22659 | i | i | i
c1ccn2c(c1)nc1c2nc2ccccn21 | i | 21237 | i | i | i
CC(=O)N1CCN(C(=O)c2ccco2)CC1 | i | i | i | i | i
CCOC(=O)CNC(=O)C1(c2ccccc2)CCCC1 | i | 16511 | i | i | i
COc1cccc(-c2nnc3sc(-c4ccccn4)nn23)c1 | i | i | i | i | i
Cc1nn(Cc2c(F)c(F)c(F)c(F)c2F)c(C)c1NC(=O)c1nn(C)cc1[N+](=O)[O-] | i | 22913 | i | i | ?
SMILES | BoNT-F LC inh | Bead autofluor | Anthrax LF prot | BH1578 lux ind | BoNT-A LC inh2
O=S(=O)(Nc1ccccn1)c1ccc(Cl)cc1 | i | 23792 | i | i | i
CCOc1cc(C(=O)Nc2cccc3ncccc23)cc(OCC)c1OCC | i | 20303 | i | i | i
COc1ccc(OC)c(CC(=O)O)c1 | i | 23906 | i | i | ?
C/C(=C\c1ccccc1)CN1CCN(C)CC1 | i | i | i | i | i
COc1ccccc1/C=C/C(=O)NCC(=O)N/N=C/c1ccc(C)o1 | i | i | i | i | i
COc1ccccc1OCc1nnc(SCC(=O)N2CCCCC2)o1 | i | i | i | i | i
O=C(Nc1ccccc1)c1cccc2c(-c3cccnc3)coc12 | i | i | i | i | i
O=C(NC1CC1)c1nc2c(nnn2Cc2ccccc2Cl)c(=O)[nH]1 | i | i | i | i | i
CC1(C)CC(=O)C2=C(C1)N(Cc1cccnc1)C(=O)C2(NC(=O)c1cccnc1)C(F)(F)F (stereo not drawn) | i | i | i | i | i
COc1cccc(CN2CC(C(=O)N(C)CC3CCOCC3)CCC2=O)c1 (stereo not drawn) | nt | nt | nt | i | nt
O=C(Cc1ccccc1)N1CCN(CC2CC3C=CC2C3)CC1 (stereo not drawn) | i | i | i | i | i
COc1cc2c(cc1OC)C(c1cc3cc(OC)c(OC)cc3[nH]c1=O)N(C(=O)C1CC1)CC2 (stereo not drawn) | i | 20442 | i | i | i
O=C(Nc1ccncc1)Nc1cccc(C(F)(F)F)c1 | i | i | i | i | i
CCOC(=O)N1CCC(NC(=O)c2cc(S(=O)(=O)N3CCOCC3)ccc2F)CC1 | i | 20906 | i | i | i
